Reference: PubChem BioAssay (NCATS)
Records with an inconclusive call do not appear. Entries that show only a call come without a potency. The source made the active and inactive calls. Calls come from the whole dose curve; as a rule, active = well fitted inhibition curve with a large enough effect; inconclusive = small, poorly fitted or top-dose-only effect; inactive = flat fitted curve, though single readings scatter.

Experiment: P-glycoprotein substrates identified in KB-8-5-11 adenocarcinoma cell line, qHTS therapeutic library screen (AID 1346987); note: nearly all actives have a fitted effect of over 65% in size
Details: KB-8-5-11 (P-gp overexpressing) viability, CellTiter-Glo, 72 h; series mostly up to 44.5 µM
Method in brief: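 KB-8-5-11, a colchicine-selected P-gp-overexpressing KB-3-1 subline, was grown without colchicine for the assay. Cells were seeded at 500 cells/well, dosed in concentration-response and incubated 72 h at 37 degree C, 5% CO2. Viability was read by CellTiter-Glo luminescence.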
Potency is the fitted concentration of half-maximal effect.

Row | Structure (SMILES) | Potency | outcome
1 | Cc1ccccc1NC(=O)Nc1ccc(CC(=O)N(C)[C@@H](CC(C)C)C(=O)NCC[C@H](NC(=O)[C@@H]2CCCN2S(=O)(=O)c2cc(Cl)cc(Cl)c2)C(=O)O)cc1 | inactive | –
2 | C[C@H]1O[C@@H](O[C@H]2CC[C@@]3(C)C(CC[C@]4(C)C3CC=C3C5CC(C)(C)CC[C@]5(C(=O)O)CC[C@]34C(=O)O)C2(C)C)[C@H](O)[C@@H](O)[C@@H]1O (some centres undefined) | inactive | –
3 | C=C1C(OC(C)=O)CCC2(C)CC3(OC)OC(=O)C(C)=C3CC12 (centres undefined) | inactive | –
4 | CC(C)c1cc(CNc2nc(Nc3cc(C4CC4)[nH]n3)cc(N3CCN(C)CC3)n2)on1 | 5.8 µM (active) | –
5 | Cc1cccc(-c2[nH]c(Cc3cccc(C(N)=O)c3)nc2-c2ccc3nccnc3c2)n1 | inactive | –
6 | CC1CC[C@]2(C(=O)O)CC[C@]3(C(=O)O)C(=CCC4[C@@]5(C)CC[C@H](O[C@@H]6O[C@H](CO)[C@@H](O)[C@H](O)[C@H]6O)C(C)(C)C5CC[C@]43C)C2C1C (some centres undefined) | inactive | –
7 | C=CC1C(OC2OC(CO)C(O)C(O)C2O)OC=C2C(=O)N3C(C(=O)O)Cc4c([nH]c5ccccc45)C3CC21 (centres undefined) | inactive | –
8 | CN(C)CCCCC(=O)Nc1ccc(NC(=S)NC(=O)c2ccc(C(C)(C)C)cc2)cc1 | 13 µM (active) | –
9 | O=C(Nc1ccc(Cl)cc1F)c1ccccc1O | 7.31 µM (active) | –
10 | O=C1Nc2ccccc2C(O)(c2ccccc2)C1O (centres undefined) | inactive | –
11 | C=CC(C)(C)c1[nH]c2cc3c(cc2c1CC1NC(=O)C2CCCN2C1=O)C=CC(C)(C)O3 (centres undefined) | inactive | –
12 | CC(=O)N1CCN(Cc2ccc([C@H](C)Nc3nccc(N4C(=O)OC[C@@H]4C(C)C)n3)cc2)CC1 | inactive | –
13 | C[C@H]1CC[C@@]2(OC1)O[C@H]1CC3C4CC[C@H]5C[C@@H](O)[C@H](O)C[C@]5(C)C4=CC(=O)[C@]3(C)[C@H]1[C@@H]2C (some centres undefined) | inactive | –
14 | COc1ccc(-c2ccc(-c3cn(C(=O)N4CCCCC4c4ccccc4)nn3)cc2)cc1 (centres undefined) | inactive | –
15 | CC1=C(C(=O)O[C@@H]2O[C@H](COC3OCC(O)C(O)C3O)[C@@H](O)[C@H](O)[C@H]2O)C(C)(C)CCC1 (some centres undefined) | inactive | –
16 | CC(C)C[C@H](CC(=O)NO)C(=O)N[C@@H](Cc1ccc2ccccc2c1)C(=O)N[C@@H](C)C(=O)NCCN | inactive | –
17 | CC1(C)CC[C@]2(C(=O)O[C@@H]3O[C@H](CO)[C@@H](O)[C@H](O)[C@H]3O)CC[C@]3(C)C(=CCC4[C@@]5(C)CC[C@H](O[C@@H]6O[C@H](C(=O)O)[C@@H](O)[C@H](O[C@@H]7O[C@H](CO)[C@H](O)[C@H](O)[C@H]7O)[C@H]6O)C(C)(C)C5CC[C@]43C)C2C1 (some centres undefined) | – | inactive [at 9.29 µM]
18 | CC(Oc1cc(-n2cnc3ccc(CN4CCN(C)CC4)cc32)sc1C(N)=O)c1ccccc1C(F)(F)F (centres undefined) | 2.59 µM (active) | –
19 | COC(=O)CC(O)C1OC(c2ccccc2)C(O)C1O (centres undefined) | inactive | –
20 | CNS(=O)(=O)CC1CCC(N(C)c2ncnc3[nH]ccc23)CC1 (centres undefined) | inactive | –

Row | Structure (SMILES) | Potency | outcome
21 | CC1(C)CCC2(C(=O)OC3OC(CO)C(O)C(O)C3O)CCC3(C)C(=CCC4C5(C)CCC(O)C(C)(C(=O)O)C5CCC43C)C2C1O (centres undefined) | inactive | –
22 | Cc1ccc(C)c(OCCn2cc(C(=O)O)c3ccccc32)c1 | inactive | –
23 | CC(C)(C)OC(=O)N1CCC(OCc2nc(-c3ccncc3)no2)CC1 | inactive | –
24 | COc1ccc(CC2NCCc3c2[nH]c2ccc(C)cc32)cc1OC (centres undefined) | inactive | –
25 | COc1ccc([C@H]2CNC(=O)C2)cc1OC1CCCC1 | inactive | –
26 | O=[N+]([O-])c1cn2c(n1)OCC(OCc1ccc(OC(F)(F)F)cc1)C2 (centres undefined) | inactive | –
27 | O=C(CC(c1ccccc1)c1ccccc1)N1CCN(C(c2ccccc2)c2ccccc2)CC1 | 16.4 µM (active) | –
28 | C[C@@H]1COCCN1c1cc(C2(S(C)(=O)=O)CC2)nc(-c2cccc3[nH]ccc23)n1 | 1.46 µM (active) | –
29 | COC(=O)Cc1cc2c(c([N+](=O)[O-])c1)N(C(=O)CC[C@H](N)C(=O)O)CC2 | inactive | –
30 | CCCNc1ccc2ncc(-c3ccc4[nH]ncc4c3)n2n1 | 3.66 µM (active) | –
31 | C=C1CN(Cc2ccc(C(=O)Nc3ccccc3N)cc2)C(=O)c2ccccc21 | 1.3 µM (active) | –
32 | CC(=O)c1ccc(O[C@@H]2O[C@H](CO)[C@@H](O)[C@H](O)[C@H]2O)cc1 | inactive | –
33 | O=S(=O)(NCC1CC1)c1ccc(Nc2nccc(N3CCCc4cc(O)ccc43)n2)cc1 | 9.2 µM (active) | –
34 | C#CCN(Cc1cc2c(=O)[nH]c(C)nc2cc1Br)c1ccc(C(=O)NCc2cccnc2)cc1 | 0.259 µM (active) | –
35 | CC(C)[C@H]1CC[C@@]2(O)COC(=O)[C@H]2[C@@H]1/C=C(\CO)C(=O)O | inactive | –
36 | CC(C)(C#N)c1ccc(N2C(=O)OCc3cnc4ccc(-c5cnc6ccccc6c5)cc4c32)cc1 | 3.66 µM (active) | –
37 | CC1CCC2(CO)C(C(=O)O)=CCCC2C1(C)CCc1ccoc1 (centres undefined) | inactive | –
38 | CC(C)C(CO)Nc1nc(Nc2ccc(C(=O)O)c(Cl)c2)c2ncn(C(C)C)c2n1 (centres undefined) | inactive | –
39 | CC[C@H](C)[C@H](NC(=O)[C@H]([C@@H](C)CC)N(C)C(C)=O)C(=O)N[C@H](C(=O)N[C@@H](CC(C)C)C(=O)[C@@]1(C)CO1)[C@@H](C)O | 2.59 µM (active) | –
